Experimental data: PubChem BioAssay AID1347426 (Functional Genomics Laboratory (NCATS/FGL), 2020)
Among all 31,000 sequences or so, about 1,400 (4.5%) were called active.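 The calls were made as follows: active = median seed-adjusted z-score above 1 or below -1; inactive = the rest.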 This excerpt belongs to a sample that is enriched for actives.

Test: Novel Modifiers of Survival Motor Neuron (SMN) Protein: Gene Identification via Genome-wide siRNA Screen;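 also: luminescence tracks full-length SMN protein made from the SMN2 reporter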
Conditions: HEK293T SMN2-luciferase reporter, siRNA knockdown, 72 h; actives lie on both sides
Method in brief: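 HEK293T cells stably expressing an SMN2 splicing/cDNA-luciferase reporter were reverse-transfected with a druggable-genome siRNA library and read by luminescence at 72 hours; hits defined by MAD score above 1.0 or below -1.0.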

Row | Sequence | median seed-adjusted z-score
1 | GGCUUGAUAUUUGACAGAATT against BBOX1 | 0.152 (inactive)
2 | CCGUGUUCAUUCCUUUUCATT against ZFP41 | 0 (inactive)
3 | CAGUGCUACUUGGAAUGUUTT against RHOJ | -0.304 (inactive)
4 | GGAGGAGAUAGGCACUGAATT against TIGD3 | 0.486 (inactive)
5 | CCGUAUAUCUGGUGGUUAUTT against PLOD2 | -0.281 (inactive)
6 | CCAAGUUAUUGCUAUCAGATT against PPCS | 0 (inactive)
7 | UCAACAUCGUCUACCAGGATT against SCNN1D | -1.8 (active)
8 | GGAUUAAAGAGAAGAUCUATT against ERH | -1.25 (active)
9 | AGGCCUUUCUUACCCAGAATT against MAP2K1 | 0.942 (inactive)
10 | GUGUCUCAGGGAUAGGUAATT against MICAL2 | -0.0224 (inactive)
11 | CGCUGUCUCGGGAGAGAAATT against SFRS3 | 2.74 (active)
12 | CCCUGGUAGUUCCACACCATT against CRHBP | -0.0443 (inactive)
13 | CGGGUAUUGUGGGACUGAATT against USP39 | 0.821 (inactive)
14 | CAGAGGUACUCCACGCAGATT against BHLHA15 | -0.199 (inactive)
15 | CUAUAGGUUUUAUAGCAUUTT against LIPA | 0.535 (inactive)
16 | GCUUUAUGCUGCUAAGGCATT against PGD | -1.55 (active)
17 | GCAUCCUCAUCAACCGCAATT against SAPS1 | 1.16 (active)
18 | GAACCUACAUCAUCAGUAUTT against GJA1 | 0.348 (inactive)
19 | CUAUAAUUCCAGAGCAUAATT against KLF5 | -0.338 (inactive)
20 | GCUUUACAGAAAGCCGUGATT against STRADB | 0.21 (inactive)
21 | CAUUUGCGGUUCGGACAAATT against CACNB2 | 0 (inactive)
22 | GCUCUUCGGGAGAAUCUUUTT against CTNNAL1 | 0.229 (inactive)

Row | Sequence | median seed-adjusted z-score
23 | CCAGCGCAACAAAGGAAAATT against HMX1 | 1.3 (active)
24 | GGUCUAUACAGAGUCAAUATT against MRCL3 | -0.00909 (inactive)
25 | CAAGAGUUAUGGUCUGGGATT against GCM1 | 0.0197 (inactive)
26 | CACUUACCAAGGAUACCAATT against PHC2 | 0.177 (inactive)
27 | GCCUUACUCUGAUCUGGUATT against IL1RAP | -0.23 (inactive)
28 | CGGAAAGUACUUAAACGGATT against PIAS4 | 0.265 (inactive)
29 | CUAGAGUCGCUGUUGAAGATT against DRAP1 | 1.08 (active)
30 | GGAUCAUCAUGGAAUUGUATT against PTK2B | 1.71 (active)
31 | CUACAAAAGUUUUUCCAGATT against COX7A2L | 0 (inactive)
32 | GAUUUAUGCUAGCUCUAAATT against CFL2 | -0.148 (inactive)
33 | AGAAUGACAGGGUCCAGAATT against OGFR | -0.565 (inactive)
34 | GAUGGGUUCUUGAACAUAUTT against EXOG | 0.746 (inactive)
35 | CAAAGGGCUAAGUUCUAAATT against TBC1D5 | 0.38 (inactive)
36 | GGAAGAUUCAGUUAACAUUTT against NUDT3 | 0.674 (inactive)
37 | GCGGAAAGGUGGACUUUGATT against CABP2 | 0.323 (inactive)
38 | CCACUGUACUGAGUGACCATT against HECTD3 | 0 (inactive)
39 | GAACAUCCGUGAGCAAGGATT against KCNJ8 | 0.329 (inactive)
40 | CUGCCUACGUGAACUGGAUTT against TPSG1 | 0 (inactive)
41 | CAGACUCCCUCAUCACCAATT against ALAS1 | -1.15 (active)
42 | GCGUGUCAGCUGUUCAUUATT against OSBPL5 | 0.638 (inactive)
43 | CAACCAAUAUAGAACUUCATT against RBBP5 | 0.169 (inactive)
44 | GGAUGACCAGGGUCUAUAATT against FMO4 | -0.359 (inactive)

Row | Sequence | median seed-adjusted z-score
45 | CCUCUUCCACCGCUACUUCTT against TREX2 | -0.918 (inactive)
46 | GGACAGACACGUCAGCAAATT against TMEM171 | 0.278 (inactive)
47 | GGUGCUACAUCCUAGAGAATT against SULF2 | -0.109 (inactive)
48 | CCUGAUGUCUUAUCUCAGATT against ZNF398 | 0.119 (inactive)
49 | CUUUGGAACAAAUACCGAATT against NXN | 0.175 (inactive)
50 | CACUAUUGCAUGUAUCGAATT against ARHGAP10 | -0.458 (inactive)
51 | GCUUUACCACCGUACGAAATT against MST4 | 0.343 (inactive)
52 | GCAAGUUGGAAGACCGGAATT against XPO5 | -0.031 (inactive)
53 | GCAGAGUUUCGUACAAGGATT against KPNA6 | -1.54 (active)
54 | CACCGUUCAUCUGCACAGATT against KATNA1 | -0.471 (inactive)
55 | CAAUAAGACUGAGUUAUUATT against ETNK1 | 0.299 (inactive)
56 | GCAAGUCGUGAAACUAUAATT against YEATS4 | 0.905 (inactive)
57 | CAGCUAUAAUCGUUUAUGATT against RAB22A | 0.321 (inactive)
58 | CAUCAAUGACUCACCCUUUTT against RTN4R | -0.536 (inactive)
59 | GUUCUUGUCUAAGACAUGATT against ZNF799 | -1.02 (active)
60 | GGUGUUAUCCUAUGAGGUATT against MPP4 | 0.13 (inactive)
61 | GGACAAUCCUUUCAUUAAUTT against HTR3C | -0.221 (inactive)
62 | AUGCUGAUCAGGAAAAGUATT against TEX13A | -1.22 (active)
63 | GUGCUUUGGUGGUACUAUUTT against ELOVL2 | -0.456 (inactive)
64 | CAGACAGUAUGUUCGAAGATT against PPAT | -1.51 (active)
65 | GAAUGCUGUUUAUCUUAAUTT against PNPLA1 | 0.00692 (inactive)
66 | GGACUUUAUUCGGAAGCUUTT against DAPK2 | 0.268 (inactive)

Row | Sequence | median seed-adjusted z-score
67 | CGACUUCUCAGAAGGCAGATT against GATA4 | -0.24 (inactive)
68 | GGAAUAUGAGGUGACCGUUTT against IL17RA | -1.29 (active)
69 | GGGUAACCACUGACAUUCATT against SUPT5H | -4.02 (active)
70 | GGAUGGAGACUACGAGUUUTT against STK4 | 0.652 (inactive)
71 | GACCUAUCCUUGCACCAGATT against ECT2 | 0.04 (inactive)
72 | CAGCCUUACUCAAUUUGUATT against EFS | -0.299 (inactive)
73 | CAUCUCGACUUAUUGGAAATT against WEE1 | -4.05 (active)
74 | GGAUUGAGCGCAUCAAGGUTT against GNG7 | -0.205 (inactive)
75 | GGAUCUUCAAAGUCACGAATT against CACNA1B | 0.0963 (inactive)
76 | GGAUGUCUCAUUACACCAUTT against TGFBR3 | 0.285 (inactive)
77 | CAAAGAUUCUGACUGAUGATT against GPATCH4 | -0.519 (inactive)
78 | GCAAGAUAACAAUUGAUAUTT against ANKRD30A | 0.259 (inactive)
79 | GGAUCACCAACAAUCGCAATT against PDE6A | 1.25 (active)
80 | GGAAGGAAUUCAACCGGAUTT against ZNF366 | 0.585 (inactive)
81 | GGCUGAUAGUUUAGGAGUUTT against EIF5B | 1.68 (active)
82 | GGAGAUUCACGAGCUGCGATT against EGFL8 | 0.365 (inactive)
83 | CAAAAUACAGAGUUUCUUUTT against RILP | 0.503 (inactive)
84 | AUAUAACUGCUGAUCUAGATT against SPCS3 | 0.417 (inactive)
85 | UGAUAGAGAUCAACCCAUATT against PSMB5 | -1.37 (active)
86 | CCCAAUGCCUGUUUAUUCATT against POLR2J3 | -5.42 (active)
87 | GGAACUGUUUUUACAAGCATT against MKRN1 | -0.496 (inactive)
88 | GGAGCUCACUGACGAGAAUTT against POLR2C | -2.95 (active)

Row | Sequence | median seed-adjusted z-score
89 | CUACGUCUCGGGUCCAGAUTT against HOXA11 | -0.222 (inactive)
90 | GGGUCAUGUUUGGUUAGAATT against IMMP1L | -0.444 (inactive)
91 | AGAUGUGACUGGCUGGUCATT against LCN12 | 0.124 (inactive)
92 | GGACCUGUAUUGGGAACAATT against ASPHD2 | -0.719 (inactive)
93 | CUCCCAUGAUGGCAUCUUATT against HSPB2 | 0.247 (inactive)
94 | GCAACAUCCUCAUUGUAUUTT against MCHR2 | -0.658 (inactive)
95 | GCACGAGGUUUUCACCUAUTT against SRMS | -1.58 (active)
96 | GGAACUAGAUGUCAUGUAUTT against VILL | 0.518 (inactive)
97 | CCUCAUCCCUGUUACAACATT against JAG1 | -0.32 (inactive)
98 | GUUCCUACGUGUACAACGATT against DNASE1L1 | 0.542 (inactive)
99 | GCAAUAAGAGAGAUCAGUATT against PDSS1 | -0.287 (inactive)
100 | CGAGGAGCUGAAUUCCCAATT against SLC9A3R1 | -0.418 (inactive)
101 | CGUGGACCACUAUCCCAUUTT against RNF123 | 0 (inactive)
102 | CAGAUUUGGUAAAAGAGUATT against VPS26A | -1.55 (active)
103 | CUGUGAAGAUAGAAGGAUATT against CAPZA1 | -0.0237 (inactive)
104 | CAGUUCCAGAUGAACCAUATT against DHDDS | 0.0122 (inactive)
105 | CCAUGACACGGUCCUCCAATT against ICAM2 | 0.269 (inactive)
106 | GAACUAUGGUGCUACUGGATT against ZNF449 | 0.178 (inactive)
107 | CGGCUUGAAUUUGAUCUAUTT against AASDHPPT | 0.64 (inactive)
108 | GGAUGUAAGUUGUCCAAUATT against SUZ12 | -1.65 (active)
109 | GGAUAUCGCACUUCACUCATT against ELL | -0.497 (inactive)
